Assays:
Assay in all cases: DAPPL (digital affinity profiling via proximity ligation, sequencing); 10 mM Tris-HCl pH 7.5, 50 mM NaCl, 1 mM DTT, 4% glycerol, room temperature, 30 min; GST-TFs on glutathione beads, 16-mer random dsDNA library, 0.1% formaldehyde crosslink after washing; high values mean tight binding
[1] = molecular target: T1, FLI1 (Homo sapiens, UniProt Q01543 1-452); conditions: protein: recombinant; tags: N-terminal GST; dsDNA, one strand shown
T1 sequence: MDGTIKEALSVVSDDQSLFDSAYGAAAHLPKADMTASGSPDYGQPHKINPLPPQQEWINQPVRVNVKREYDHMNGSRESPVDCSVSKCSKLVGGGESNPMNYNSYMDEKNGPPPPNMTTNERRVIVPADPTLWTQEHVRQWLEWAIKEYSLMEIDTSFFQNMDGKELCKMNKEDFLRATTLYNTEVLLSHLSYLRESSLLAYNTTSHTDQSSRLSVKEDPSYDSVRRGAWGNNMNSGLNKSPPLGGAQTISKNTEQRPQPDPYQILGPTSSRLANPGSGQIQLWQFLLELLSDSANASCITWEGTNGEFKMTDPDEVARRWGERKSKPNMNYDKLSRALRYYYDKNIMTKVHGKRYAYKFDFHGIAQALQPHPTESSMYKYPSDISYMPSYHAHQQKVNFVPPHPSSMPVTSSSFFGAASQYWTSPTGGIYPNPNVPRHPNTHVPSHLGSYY
In short: (§1)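 Beads coated with glutathione captured GST-fused human transcription factors that had been expressed in yeast, and the factors were then given DNA barcodes and pooled with a tag-only sample. The pools were incubated with 200 nmole of a random double-stranded 16-mer DNA library in Tris/NaCl/DTT/glycerol buffer for 30 min at room temperature, washed, crosslinked with 0.1% formaldehyde and proximity-ligated with BsaI/T4 ligase at 37 °C for 1 h. PCR amplification and Illumina NextSeq500 sequencing came last. Binding signal is each hexamer's read frequency for a factor divided by its frequency for the tag-only sample.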

[2] = molecular target: T2, ELK1 (Homo sapiens, UniProt P19419 1-428); conditions: protein: recombinant; tags: N-terminal GST; dsDNA, one strand shown
T2 sequence: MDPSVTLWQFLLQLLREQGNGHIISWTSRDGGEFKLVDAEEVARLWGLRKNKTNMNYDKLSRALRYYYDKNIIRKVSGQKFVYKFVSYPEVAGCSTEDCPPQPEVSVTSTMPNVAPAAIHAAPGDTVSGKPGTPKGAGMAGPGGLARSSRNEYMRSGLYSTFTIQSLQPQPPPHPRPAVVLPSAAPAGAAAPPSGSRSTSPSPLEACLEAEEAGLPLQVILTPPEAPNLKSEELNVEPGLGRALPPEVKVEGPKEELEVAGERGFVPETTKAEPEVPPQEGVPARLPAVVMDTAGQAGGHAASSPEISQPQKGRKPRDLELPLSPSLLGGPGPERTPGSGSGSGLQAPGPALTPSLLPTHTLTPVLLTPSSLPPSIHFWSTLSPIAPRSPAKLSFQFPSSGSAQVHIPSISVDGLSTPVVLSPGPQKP
In short: as §1

[3] = molecular target: T3, GABPA (Homo sapiens, UniProt Q06546 1-454); conditions: protein: recombinant; tags: N-terminal GST; dsDNA, one strand shown
T3 sequence: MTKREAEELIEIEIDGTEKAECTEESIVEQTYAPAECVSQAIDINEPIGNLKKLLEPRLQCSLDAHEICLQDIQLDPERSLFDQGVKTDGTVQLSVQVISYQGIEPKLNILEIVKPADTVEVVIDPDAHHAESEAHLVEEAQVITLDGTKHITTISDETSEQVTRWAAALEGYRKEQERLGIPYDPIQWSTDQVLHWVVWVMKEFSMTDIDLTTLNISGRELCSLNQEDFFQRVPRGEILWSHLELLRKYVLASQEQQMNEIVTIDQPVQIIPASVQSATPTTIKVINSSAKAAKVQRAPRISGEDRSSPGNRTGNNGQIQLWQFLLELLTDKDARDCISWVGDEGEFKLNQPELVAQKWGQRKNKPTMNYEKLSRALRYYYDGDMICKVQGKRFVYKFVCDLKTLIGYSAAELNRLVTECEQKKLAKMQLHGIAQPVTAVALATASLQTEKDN
In short: as §1

[4] = molecular target: T4, ERG (Homo sapiens, UniProt P11308 1-479); conditions: protein: recombinant; tags: N-terminal GST; dsDNA, one strand shown
T4 sequence: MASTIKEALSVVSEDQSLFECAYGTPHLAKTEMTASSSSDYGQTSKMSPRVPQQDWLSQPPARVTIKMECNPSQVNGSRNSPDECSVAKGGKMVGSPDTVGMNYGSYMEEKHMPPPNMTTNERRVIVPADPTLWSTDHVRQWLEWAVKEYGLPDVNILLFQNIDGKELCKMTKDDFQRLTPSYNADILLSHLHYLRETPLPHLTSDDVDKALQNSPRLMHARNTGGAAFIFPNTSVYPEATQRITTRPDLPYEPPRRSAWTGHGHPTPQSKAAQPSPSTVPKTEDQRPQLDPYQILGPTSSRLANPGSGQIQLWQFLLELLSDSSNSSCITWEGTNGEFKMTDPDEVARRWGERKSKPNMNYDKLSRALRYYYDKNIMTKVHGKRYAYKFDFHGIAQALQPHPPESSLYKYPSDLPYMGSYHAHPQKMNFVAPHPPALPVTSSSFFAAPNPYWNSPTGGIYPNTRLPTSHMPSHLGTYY
In short: as §1

[5] = molecular target: ELF1 (Homo sapiens, UniProt P32519 1-619); conditions: protein: recombinant; tags: N-terminal GST; dsDNA, one strand shown
In short: as §1

[6] = molecular target: T5, EHF (Homo sapiens, UniProt Q9NZC4 1-300); conditions: protein: recombinant; tags: N-terminal GST; dsDNA, one strand shown
T5 sequence: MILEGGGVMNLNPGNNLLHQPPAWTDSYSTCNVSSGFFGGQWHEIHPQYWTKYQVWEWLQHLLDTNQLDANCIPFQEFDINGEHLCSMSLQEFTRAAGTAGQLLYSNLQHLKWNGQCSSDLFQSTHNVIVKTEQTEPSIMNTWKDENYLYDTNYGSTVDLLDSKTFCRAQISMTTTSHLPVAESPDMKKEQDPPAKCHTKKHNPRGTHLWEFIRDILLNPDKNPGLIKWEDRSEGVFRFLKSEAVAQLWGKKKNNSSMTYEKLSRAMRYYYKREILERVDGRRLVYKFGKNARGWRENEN
In short: as §1

[7] = molecular target: SPI1 (Homo sapiens, UniProt P17947 1-270); conditions: protein: recombinant; tags: N-terminal GST; dsDNA, one strand shown
In short: as §1

[8] = molecular target: SPIB (Homo sapiens, UniProt Q01892 1-262); conditions: protein: recombinant; tags: N-terminal GST; dsDNA, one strand shown
In short: as §1

[9] = molecular target: T6, ELK3 (Homo sapiens, UniProt P41970 1-407); conditions: protein: recombinant; tags: N-terminal GST; dsDNA, one strand shown
T6 sequence: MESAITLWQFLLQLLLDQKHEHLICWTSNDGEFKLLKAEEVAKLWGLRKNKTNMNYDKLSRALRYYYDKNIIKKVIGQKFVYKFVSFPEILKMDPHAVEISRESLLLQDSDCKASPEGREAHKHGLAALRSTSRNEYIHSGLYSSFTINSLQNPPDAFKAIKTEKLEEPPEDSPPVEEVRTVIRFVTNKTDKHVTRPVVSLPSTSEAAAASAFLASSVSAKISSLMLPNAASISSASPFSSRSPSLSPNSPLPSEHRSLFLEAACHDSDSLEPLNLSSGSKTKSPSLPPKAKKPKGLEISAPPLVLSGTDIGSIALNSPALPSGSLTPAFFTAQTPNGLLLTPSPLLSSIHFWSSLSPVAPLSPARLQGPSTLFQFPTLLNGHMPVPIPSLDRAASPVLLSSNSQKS
In short: as §1

[10] = molecular target: T7, FEV (Homo sapiens, UniProt Q99581 1-238); conditions: protein: recombinant; tags: N-terminal GST; dsDNA, one strand shown
T7 sequence: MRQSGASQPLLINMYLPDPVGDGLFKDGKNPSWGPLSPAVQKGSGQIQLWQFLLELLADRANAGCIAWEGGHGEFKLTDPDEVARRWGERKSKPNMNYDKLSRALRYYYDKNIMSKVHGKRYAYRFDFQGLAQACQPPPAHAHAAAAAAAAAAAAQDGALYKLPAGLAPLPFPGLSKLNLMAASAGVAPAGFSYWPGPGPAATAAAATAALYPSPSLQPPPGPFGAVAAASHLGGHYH
In short: as §1

[11] = molecular target: ETV5 (Homo sapiens, UniProt P41161 1-510); conditions: protein: recombinant; tags: N-terminal GST; dsDNA, one strand shown
In short: as §1

[12] = molecular target: HSF1 (Homo sapiens, UniProt Q00613 1-529); conditions: protein: recombinant; tags: N-terminal GST; chain copies: 3; dsDNA, one strand shown
In short: as §1

[13] = molecular target: T8, SPIC (Homo sapiens, UniProt Q8N5J4 1-248); conditions: protein: recombinant; tags: N-terminal GST; dsDNA, one strand shown
T8 sequence: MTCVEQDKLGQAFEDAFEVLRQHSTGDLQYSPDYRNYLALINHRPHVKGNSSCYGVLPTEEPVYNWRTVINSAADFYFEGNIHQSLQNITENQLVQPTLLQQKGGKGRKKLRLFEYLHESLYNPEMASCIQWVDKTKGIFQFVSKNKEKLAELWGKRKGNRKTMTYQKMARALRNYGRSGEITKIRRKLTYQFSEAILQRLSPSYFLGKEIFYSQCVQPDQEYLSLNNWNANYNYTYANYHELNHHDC
In short: as §1

[14] = molecular target: ELF4 (Homo sapiens, UniProt Q99607 1-663); conditions: protein: recombinant; tags: N-terminal GST; dsDNA, one strand shown
In short: as §1

[15] = molecular target: T9, ELK4 (Homo sapiens, UniProt P28324-2 1-405); conditions: protein: recombinant; tags: N-terminal GST; dsDNA, one strand shown
T9 sequence: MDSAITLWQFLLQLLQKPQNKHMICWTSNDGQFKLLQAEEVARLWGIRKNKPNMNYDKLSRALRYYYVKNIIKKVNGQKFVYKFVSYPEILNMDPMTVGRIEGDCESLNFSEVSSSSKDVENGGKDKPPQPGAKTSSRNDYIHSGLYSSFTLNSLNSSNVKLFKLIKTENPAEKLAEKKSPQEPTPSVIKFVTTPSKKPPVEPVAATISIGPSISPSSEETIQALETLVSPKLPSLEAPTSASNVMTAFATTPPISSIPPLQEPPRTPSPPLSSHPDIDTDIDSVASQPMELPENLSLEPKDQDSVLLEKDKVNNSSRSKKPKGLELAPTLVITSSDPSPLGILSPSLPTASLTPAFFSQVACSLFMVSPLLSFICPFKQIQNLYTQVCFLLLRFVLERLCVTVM
In short: as §1

[16] = molecular target: T10, ETV2 (Homo sapiens, UniProt O00321 1-342); conditions: protein: recombinant; tags: N-terminal GST; dsDNA, one strand shown
T10 sequence: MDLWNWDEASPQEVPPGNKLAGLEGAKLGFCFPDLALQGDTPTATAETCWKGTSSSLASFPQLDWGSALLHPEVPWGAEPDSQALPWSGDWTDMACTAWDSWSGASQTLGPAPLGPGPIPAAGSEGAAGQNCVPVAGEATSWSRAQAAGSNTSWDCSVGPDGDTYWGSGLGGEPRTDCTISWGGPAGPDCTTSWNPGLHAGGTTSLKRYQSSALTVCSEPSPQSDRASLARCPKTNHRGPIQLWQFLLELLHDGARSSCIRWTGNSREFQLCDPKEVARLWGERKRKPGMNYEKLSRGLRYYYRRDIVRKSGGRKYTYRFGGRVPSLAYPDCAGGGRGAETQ
In short: as §1

[17] = molecular target: T11, ELF3 (Homo sapiens, UniProt P78545 1-371); conditions: protein: recombinant; tags: N-terminal GST; dsDNA, one strand shown
T11 sequence: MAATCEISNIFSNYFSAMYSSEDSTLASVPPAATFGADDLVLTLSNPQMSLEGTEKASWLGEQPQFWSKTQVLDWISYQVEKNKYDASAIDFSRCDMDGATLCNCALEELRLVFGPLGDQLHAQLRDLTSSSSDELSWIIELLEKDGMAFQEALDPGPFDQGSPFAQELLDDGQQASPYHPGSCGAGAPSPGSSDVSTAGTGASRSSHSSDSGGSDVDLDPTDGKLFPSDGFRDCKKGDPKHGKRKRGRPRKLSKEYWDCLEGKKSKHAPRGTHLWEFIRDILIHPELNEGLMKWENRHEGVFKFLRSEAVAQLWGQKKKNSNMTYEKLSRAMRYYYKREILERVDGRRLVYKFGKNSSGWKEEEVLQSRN
In short: as §1

[18] = molecular target: CRX (Homo sapiens, UniProt O43186 1-299); conditions: protein: recombinant; tags: N-terminal GST; dsDNA, one strand shown
In short: as §1

[19] = molecular target: ETV1 (Homo sapiens, UniProt P50549 1-477); conditions: protein: recombinant; tags: N-terminal GST; dsDNA, one strand shown
In short: as §1

Sequence of SPIB (Q01892 whole entry): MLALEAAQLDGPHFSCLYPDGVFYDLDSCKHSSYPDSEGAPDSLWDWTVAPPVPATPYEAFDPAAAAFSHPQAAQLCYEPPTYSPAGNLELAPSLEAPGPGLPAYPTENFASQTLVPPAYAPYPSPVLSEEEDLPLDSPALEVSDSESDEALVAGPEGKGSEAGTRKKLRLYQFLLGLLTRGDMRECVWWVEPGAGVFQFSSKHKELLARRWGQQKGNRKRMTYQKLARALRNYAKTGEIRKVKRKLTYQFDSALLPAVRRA
Sequence of ETV1 (P50549 whole entry): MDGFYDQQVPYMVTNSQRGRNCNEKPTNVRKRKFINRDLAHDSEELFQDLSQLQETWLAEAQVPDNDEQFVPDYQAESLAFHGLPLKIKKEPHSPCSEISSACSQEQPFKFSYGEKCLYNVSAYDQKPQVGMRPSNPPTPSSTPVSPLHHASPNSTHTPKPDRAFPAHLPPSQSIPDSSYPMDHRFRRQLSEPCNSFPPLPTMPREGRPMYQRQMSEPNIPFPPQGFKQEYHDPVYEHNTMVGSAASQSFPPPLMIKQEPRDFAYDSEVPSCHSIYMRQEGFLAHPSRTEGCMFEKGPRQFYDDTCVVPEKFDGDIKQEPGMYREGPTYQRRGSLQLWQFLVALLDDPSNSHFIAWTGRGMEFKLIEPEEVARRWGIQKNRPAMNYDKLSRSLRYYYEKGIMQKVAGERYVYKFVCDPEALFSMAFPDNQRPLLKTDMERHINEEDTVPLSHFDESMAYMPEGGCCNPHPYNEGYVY
Sequence of ELF1 (P32519 whole entry): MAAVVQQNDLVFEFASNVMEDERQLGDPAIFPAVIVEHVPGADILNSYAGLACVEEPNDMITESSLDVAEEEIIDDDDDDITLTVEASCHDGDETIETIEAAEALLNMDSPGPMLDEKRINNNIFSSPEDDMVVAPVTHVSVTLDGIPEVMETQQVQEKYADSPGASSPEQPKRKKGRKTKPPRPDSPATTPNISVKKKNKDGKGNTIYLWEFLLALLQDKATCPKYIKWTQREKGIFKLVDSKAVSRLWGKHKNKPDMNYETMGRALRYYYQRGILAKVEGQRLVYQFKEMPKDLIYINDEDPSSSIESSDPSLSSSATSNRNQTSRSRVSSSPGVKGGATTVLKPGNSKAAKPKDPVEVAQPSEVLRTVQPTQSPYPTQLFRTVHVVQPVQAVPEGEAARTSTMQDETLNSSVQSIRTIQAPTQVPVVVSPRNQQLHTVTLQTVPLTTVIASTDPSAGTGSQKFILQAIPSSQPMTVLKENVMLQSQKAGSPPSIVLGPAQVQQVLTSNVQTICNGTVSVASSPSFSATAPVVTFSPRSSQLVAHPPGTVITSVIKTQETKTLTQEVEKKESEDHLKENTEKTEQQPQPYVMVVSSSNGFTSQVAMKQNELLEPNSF
Sequence of ELF4 (Q99607 whole entry): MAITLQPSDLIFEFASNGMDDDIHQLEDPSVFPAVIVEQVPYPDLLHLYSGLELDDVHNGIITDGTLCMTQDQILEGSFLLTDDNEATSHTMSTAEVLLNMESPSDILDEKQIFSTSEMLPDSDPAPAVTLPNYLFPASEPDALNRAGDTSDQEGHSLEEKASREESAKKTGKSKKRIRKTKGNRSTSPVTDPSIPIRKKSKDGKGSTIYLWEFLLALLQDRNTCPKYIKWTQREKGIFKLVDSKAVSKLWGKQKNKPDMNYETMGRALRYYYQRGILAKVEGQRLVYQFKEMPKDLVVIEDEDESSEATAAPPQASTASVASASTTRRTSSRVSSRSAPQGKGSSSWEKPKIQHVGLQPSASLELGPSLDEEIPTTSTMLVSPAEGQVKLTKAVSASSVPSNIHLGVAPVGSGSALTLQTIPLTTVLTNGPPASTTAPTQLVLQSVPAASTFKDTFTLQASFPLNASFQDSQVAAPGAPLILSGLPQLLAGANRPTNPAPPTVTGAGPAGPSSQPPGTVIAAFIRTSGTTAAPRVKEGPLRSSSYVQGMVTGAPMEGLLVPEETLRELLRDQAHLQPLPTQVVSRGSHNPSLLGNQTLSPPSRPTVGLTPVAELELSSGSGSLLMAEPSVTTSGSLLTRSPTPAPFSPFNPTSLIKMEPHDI
Sequence of ETV5 (P41161 whole entry): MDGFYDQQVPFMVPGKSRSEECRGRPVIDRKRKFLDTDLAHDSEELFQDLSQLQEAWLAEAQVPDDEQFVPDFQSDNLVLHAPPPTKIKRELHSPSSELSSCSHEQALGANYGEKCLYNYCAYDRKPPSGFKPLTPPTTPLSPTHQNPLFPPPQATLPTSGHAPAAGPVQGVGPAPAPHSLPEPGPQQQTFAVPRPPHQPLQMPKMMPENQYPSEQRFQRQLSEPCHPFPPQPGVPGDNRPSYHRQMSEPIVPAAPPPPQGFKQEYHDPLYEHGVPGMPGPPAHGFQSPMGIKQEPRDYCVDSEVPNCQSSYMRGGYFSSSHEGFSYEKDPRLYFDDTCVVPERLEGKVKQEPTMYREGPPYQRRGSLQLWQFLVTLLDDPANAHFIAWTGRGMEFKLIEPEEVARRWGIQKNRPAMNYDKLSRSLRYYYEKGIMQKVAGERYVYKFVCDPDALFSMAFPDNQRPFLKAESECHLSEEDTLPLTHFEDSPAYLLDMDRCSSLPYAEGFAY
Sequence of CRX (O43186 whole entry): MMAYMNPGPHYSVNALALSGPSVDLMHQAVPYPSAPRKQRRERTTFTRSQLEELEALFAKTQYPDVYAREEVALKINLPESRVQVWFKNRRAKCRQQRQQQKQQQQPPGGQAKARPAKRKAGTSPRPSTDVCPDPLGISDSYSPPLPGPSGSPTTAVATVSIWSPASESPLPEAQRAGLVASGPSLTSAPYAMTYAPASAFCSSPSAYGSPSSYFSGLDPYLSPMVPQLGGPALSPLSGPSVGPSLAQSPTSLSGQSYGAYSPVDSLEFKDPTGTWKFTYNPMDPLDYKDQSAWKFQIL
Sequence of HSF1 (Q00613 whole entry): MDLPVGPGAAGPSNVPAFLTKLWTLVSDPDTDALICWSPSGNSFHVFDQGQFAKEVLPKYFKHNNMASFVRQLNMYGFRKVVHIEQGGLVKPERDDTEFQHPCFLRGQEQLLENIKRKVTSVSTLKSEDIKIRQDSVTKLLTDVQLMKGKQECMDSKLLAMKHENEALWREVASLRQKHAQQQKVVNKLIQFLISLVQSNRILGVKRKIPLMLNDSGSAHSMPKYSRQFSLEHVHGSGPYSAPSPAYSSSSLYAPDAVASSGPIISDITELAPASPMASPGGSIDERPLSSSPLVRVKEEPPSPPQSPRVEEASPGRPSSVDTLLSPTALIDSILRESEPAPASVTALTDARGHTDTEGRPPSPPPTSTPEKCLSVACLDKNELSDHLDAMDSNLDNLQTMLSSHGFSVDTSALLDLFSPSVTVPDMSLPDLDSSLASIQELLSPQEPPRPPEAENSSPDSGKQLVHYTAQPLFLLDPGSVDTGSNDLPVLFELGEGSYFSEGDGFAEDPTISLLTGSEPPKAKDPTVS

For TTTCGG, which binding signal [1] is on record?
Its binding signal is 1.08 fold enrichment (6-mer frequency, TF over GST control).

What about the binding signal [2] of the same sequence?
Its binding signal is 1.14 fold enrichment (6-mer frequency, TF over GST control).

What about the binding signal [3] of the same sequence?
The binding signal was 1.14 fold enrichment (6-mer frequency, TF over GST control).

What about the binding signal [4] of the same sequence?
Its binding signal is 1.26 fold enrichment (6-mer frequency, TF over GST control).

And the binding signal [5]?
The binding signal was 1.22 fold enrichment (6-mer frequency, TF over GST control).

And the binding signal [6]?
The binding signal was 1.18 fold enrichment (6-mer frequency, TF over GST control).

What about the binding signal [7] of the same sequence?
Its binding signal is 1.36 fold enrichment (6-mer frequency, TF over GST control).

What about the binding signal [8] of the same sequence?
Its binding signal is 1.14 fold enrichment (6-mer frequency, TF over GST control).

What about the binding signal [9] of the same sequence?
The binding signal was 1.22 fold enrichment (6-mer frequency, TF over GST control).

What about the binding signal [10] of the same sequence?
Its binding signal is 1.15 fold enrichment (6-mer frequency, TF over GST control).

And the binding signal [11]?
The binding signal was 1.13 fold enrichment (6-mer frequency, TF over GST control).

What about the binding signal [12] of the same sequence?
Its binding signal is 1.39 fold enrichment (6-mer frequency, TF over GST control).

What about the binding signal [13] of the same sequence?
Its binding signal is 1.05 fold enrichment (6-mer frequency, TF over GST control).

What about the binding signal [14] of the same sequence?
Its binding signal is 1.21 fold enrichment (6-mer frequency, TF over GST control).

And the binding signal [15]?
Its binding signal is 1.14 fold enrichment (6-mer frequency, TF over GST control).

And the binding signal [16]?
The binding signal was 1.16 fold enrichment (6-mer frequency, TF over GST control).

What about the binding signal [17] of the same sequence?
The binding signal was 1.22 fold enrichment (6-mer frequency, TF over GST control).

What about the binding signal [18] of the same sequence?
The binding signal was 1.25 fold enrichment (6-mer frequency, TF over GST control).

What about the binding signal [19] of the same sequence?
The binding signal was 1.31 fold enrichment (6-mer frequency, TF over GST control).
